In the supplement of paper PMC11732987, “Enantioselective OTUD7B fragment discovery through chemoproteomics screening and high-throughput optimisation” (Communications Chemistry, 2025):

Legend:
Test in all cases: log2 ratio of Biotin-Ahx-Ub-VS probe labelling (fragment/DMSO); higher = less target engagement (more negative = stronger competition), active = hit call of the paper (q ≤ 0.05, log2 ratio ≤ -1)
Settings in all cases: compound concentration: 200 uM; treatment time: 3 h
[1] = target: T1, OTUD6B (UniProt Q8N6M0)
T1 sequence (whole entry): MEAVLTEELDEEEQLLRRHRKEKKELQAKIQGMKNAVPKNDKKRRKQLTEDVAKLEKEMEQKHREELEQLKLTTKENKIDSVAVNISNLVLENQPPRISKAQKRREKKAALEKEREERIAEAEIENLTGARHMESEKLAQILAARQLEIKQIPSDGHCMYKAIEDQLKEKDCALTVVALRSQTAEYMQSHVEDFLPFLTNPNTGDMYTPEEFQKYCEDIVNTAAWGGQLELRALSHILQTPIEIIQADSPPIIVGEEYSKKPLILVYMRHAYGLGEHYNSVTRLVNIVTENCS
Outline: (§1)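 Global-median-normalised Spectronaut label-free quantities were compared by unpaired t-test, and values are average log2 ratios of fragment over vehicle. Only proteins with ≥2 unique peptides were used. HEK293T lysate (495 µg per sample) was treated in triplicate with fragment at 200 µM or vehicle for 3 h and then with Biotin-Ahx-Ub-VS at 0.5 µM final for 1 h. Labelled DUBs were then NeutrAvidin-enriched, digested with LysC and trypsin, and run by diaPASEF LC-MS/MS.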

[2] = target: T2, OTUD7B (UniProt Q6GQQ9)
T2 sequence (whole entry): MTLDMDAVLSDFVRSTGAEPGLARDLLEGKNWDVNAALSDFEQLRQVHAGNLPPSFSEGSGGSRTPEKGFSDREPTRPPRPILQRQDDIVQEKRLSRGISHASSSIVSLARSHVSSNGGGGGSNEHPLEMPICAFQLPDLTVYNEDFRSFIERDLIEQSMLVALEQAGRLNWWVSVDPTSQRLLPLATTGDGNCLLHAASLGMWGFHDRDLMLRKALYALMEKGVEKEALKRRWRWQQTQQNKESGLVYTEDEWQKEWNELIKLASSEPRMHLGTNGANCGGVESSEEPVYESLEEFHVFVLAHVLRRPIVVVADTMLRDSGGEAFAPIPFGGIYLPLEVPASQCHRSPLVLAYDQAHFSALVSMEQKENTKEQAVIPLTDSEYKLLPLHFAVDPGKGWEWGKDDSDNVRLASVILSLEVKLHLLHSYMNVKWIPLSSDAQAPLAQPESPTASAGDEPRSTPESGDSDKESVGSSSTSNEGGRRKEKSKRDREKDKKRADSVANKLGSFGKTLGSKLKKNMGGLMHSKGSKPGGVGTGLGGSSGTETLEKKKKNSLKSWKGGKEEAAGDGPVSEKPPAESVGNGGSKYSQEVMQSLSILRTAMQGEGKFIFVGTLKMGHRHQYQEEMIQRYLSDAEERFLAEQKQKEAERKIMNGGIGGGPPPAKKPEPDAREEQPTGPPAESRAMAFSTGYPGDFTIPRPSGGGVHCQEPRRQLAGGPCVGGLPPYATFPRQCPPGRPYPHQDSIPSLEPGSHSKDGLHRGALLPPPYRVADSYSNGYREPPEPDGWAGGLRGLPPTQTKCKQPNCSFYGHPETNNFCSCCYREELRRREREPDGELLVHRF
Outline: as §1

[3] = target: PRPF8 (UniProt Q6P2Q9)
Outline: as §1

[4] = target: T3, PSMD7 (UniProt P51665)
T3 sequence (whole entry): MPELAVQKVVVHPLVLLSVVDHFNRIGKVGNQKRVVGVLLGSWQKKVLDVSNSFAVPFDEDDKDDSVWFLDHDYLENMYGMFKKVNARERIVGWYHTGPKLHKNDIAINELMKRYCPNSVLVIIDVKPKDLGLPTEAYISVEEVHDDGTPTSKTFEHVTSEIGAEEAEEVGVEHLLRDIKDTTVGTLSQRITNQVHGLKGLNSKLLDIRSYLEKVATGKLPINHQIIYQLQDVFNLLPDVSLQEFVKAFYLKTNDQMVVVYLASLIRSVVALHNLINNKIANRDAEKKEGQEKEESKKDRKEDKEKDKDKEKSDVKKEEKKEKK
Outline: as §1

[5] = target: UCHL1 (UniProt P09936)
Outline: as §1

[6] = target: T4, UCHL3 (UniProt P15374)
T4 sequence (whole entry): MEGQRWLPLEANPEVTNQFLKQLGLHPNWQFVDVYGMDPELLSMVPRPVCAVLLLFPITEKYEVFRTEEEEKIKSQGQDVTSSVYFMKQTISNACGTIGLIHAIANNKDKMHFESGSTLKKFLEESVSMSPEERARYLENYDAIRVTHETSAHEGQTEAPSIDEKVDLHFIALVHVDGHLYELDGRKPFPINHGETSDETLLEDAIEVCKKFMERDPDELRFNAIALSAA
Outline: as §1

[7] = target: T5, UCHL5 (UniProt Q9Y5K5)
T5 sequence (whole entry): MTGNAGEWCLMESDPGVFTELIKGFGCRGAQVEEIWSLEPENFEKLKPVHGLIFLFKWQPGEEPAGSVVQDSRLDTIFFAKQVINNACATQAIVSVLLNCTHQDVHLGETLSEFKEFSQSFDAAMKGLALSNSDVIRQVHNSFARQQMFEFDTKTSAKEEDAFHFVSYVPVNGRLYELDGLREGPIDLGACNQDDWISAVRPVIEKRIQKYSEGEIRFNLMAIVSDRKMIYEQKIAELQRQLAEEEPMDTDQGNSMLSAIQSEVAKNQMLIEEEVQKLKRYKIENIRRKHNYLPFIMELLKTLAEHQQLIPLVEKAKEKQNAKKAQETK
Outline: as §1

[8] = target: USP10 (UniProt Q14694)
Outline: as §1

[9] = target: T6, USP15 (UniProt Q9Y4E8)
T6 sequence (whole entry): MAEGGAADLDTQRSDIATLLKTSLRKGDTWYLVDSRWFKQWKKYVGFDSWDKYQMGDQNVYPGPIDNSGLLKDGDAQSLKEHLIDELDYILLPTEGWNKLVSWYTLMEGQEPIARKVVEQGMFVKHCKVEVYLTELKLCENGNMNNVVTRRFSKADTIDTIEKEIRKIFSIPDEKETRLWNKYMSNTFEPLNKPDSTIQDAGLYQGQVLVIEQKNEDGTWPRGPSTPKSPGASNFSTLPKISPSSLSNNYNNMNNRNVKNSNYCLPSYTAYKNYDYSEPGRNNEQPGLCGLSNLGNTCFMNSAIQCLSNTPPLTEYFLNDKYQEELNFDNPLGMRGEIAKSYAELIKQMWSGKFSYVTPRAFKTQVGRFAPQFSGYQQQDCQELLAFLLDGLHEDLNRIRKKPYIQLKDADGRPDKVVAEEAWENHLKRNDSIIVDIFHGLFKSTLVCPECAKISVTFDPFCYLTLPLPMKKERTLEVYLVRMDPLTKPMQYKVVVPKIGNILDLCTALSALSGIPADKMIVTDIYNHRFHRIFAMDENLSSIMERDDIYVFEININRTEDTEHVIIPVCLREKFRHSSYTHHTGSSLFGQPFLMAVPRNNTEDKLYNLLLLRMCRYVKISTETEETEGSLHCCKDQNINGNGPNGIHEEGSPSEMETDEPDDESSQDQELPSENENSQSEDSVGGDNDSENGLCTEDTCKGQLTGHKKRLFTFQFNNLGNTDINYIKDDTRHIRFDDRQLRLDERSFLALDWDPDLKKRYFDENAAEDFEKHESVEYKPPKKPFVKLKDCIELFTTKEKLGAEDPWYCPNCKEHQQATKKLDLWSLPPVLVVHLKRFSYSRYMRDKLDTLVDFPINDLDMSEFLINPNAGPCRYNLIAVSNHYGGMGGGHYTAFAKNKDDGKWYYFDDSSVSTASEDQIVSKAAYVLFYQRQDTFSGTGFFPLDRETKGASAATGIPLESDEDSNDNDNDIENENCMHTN
Outline: as §1

[10] = target: USP16 (UniProt Q9Y5T5)
Outline: as §1

Measured: log2 ratio of Biotin-Ahx-Ub-VS probe labelling

Sequence of UCHL1 (P09936 whole entry, looked up): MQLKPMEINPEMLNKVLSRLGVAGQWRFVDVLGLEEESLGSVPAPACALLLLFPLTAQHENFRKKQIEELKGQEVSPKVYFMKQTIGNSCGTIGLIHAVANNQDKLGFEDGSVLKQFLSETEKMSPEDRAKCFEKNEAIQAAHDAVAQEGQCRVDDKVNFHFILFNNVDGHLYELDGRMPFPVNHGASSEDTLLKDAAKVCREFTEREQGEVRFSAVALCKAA
Sequence of USP10 (Q14694 whole entry): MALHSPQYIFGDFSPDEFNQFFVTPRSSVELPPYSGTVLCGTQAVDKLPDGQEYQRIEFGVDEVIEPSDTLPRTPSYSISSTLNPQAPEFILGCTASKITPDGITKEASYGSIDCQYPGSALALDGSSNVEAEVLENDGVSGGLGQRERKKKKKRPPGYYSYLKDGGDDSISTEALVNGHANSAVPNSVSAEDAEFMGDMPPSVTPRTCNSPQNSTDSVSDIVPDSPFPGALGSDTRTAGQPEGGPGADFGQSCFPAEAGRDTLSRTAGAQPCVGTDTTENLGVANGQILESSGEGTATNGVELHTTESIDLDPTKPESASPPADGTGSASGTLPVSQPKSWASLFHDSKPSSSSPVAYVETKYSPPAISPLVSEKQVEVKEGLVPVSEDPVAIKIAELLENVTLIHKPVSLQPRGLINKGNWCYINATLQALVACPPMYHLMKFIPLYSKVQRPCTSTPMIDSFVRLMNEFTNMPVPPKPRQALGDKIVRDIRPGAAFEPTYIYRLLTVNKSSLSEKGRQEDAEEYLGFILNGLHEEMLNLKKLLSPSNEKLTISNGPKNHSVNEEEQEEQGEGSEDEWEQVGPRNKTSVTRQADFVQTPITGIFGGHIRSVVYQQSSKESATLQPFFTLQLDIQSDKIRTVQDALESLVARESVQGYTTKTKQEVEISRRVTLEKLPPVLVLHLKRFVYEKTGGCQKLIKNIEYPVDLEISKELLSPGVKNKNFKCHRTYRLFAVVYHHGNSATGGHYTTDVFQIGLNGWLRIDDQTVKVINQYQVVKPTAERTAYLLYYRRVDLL
Sequence of USP16 (Q9Y5T5 whole entry, looked up): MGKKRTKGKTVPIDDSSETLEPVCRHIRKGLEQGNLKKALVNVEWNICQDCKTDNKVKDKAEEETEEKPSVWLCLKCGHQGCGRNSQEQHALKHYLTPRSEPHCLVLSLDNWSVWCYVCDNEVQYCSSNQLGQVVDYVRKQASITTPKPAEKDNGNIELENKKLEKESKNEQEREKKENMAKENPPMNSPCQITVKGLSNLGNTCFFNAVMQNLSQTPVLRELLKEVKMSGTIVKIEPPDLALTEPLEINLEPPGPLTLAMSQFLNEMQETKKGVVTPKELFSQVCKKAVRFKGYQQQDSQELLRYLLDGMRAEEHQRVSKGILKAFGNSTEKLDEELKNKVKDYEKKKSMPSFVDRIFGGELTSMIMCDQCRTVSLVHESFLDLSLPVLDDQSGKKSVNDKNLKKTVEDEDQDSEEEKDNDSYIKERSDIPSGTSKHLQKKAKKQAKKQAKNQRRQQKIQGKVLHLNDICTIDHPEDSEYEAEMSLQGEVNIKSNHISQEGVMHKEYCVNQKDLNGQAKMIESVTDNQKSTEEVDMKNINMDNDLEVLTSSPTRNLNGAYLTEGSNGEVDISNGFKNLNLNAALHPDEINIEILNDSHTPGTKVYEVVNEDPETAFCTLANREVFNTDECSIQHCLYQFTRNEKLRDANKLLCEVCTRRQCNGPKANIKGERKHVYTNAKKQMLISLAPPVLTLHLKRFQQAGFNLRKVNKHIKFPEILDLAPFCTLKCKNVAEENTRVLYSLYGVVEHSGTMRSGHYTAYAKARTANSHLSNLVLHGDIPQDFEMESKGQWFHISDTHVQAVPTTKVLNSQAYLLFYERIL

O=C(CCl)NCCc1ccc2c(c1)OCCO2
inactive: [1] -0.218 | [2] -0.434 | [3] 0.0207 | [4] -0.153 | [6] -0.0656 | [7] -0.156 | [8] -0.3 | [9] -0.184 | [10] 0.248
active: [5] -1.2
